Test results reported in PubChem BioAssay (NCATS).
“And” between values parts separate entries of the source, which are not always exact repeats. Equal entries are not always repeated. Results filed as inconclusive are left out. The source made the active and inactive calls. Calls follow the shape of the dose curve; as a rule, active = well fitted inhibition curve with a large enough effect; inconclusive = small, poorly fitted or top-dose-only effect; inactive = no such curve, though single readings can be large or run the other way.

assay: qHTS Screen of the MIPE 4.0 Collection Against Ewings Sarcoma (TC32) (AID 1259256); conditions: TC32 Ewing sarcoma viability, CellTiter-Glo, 48 h; series mostly up to 45.8 µM; viability (percent of control): at the top concentration; also: nearly all actives have a fitted effect of over 45% in size;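 as to viability (percent of control): 100% = DMSO-treated cells and 0% = medium-only wells without cells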
Source text: There is a large unmet medical need for treatments for Ewing sarcoma, a pediatric sarcoma. We sought to identify compounds that inhibited Ewing sarcoma cells in vitro with the goal to then test promising drugs in two drug combinations in vitro to look for synergistic drug combinations. Promising combinations would then proceed to additional validation, including in vivo testing.
Using the NCATS developed oncology compound library called the Mechanism of Interrogation Plate (MIPE), four Ewing sarcoma cell lines were evaluated (TC32, TC71, RDES, EW8). Compounds, in a 12-point titration series, were incubated with cells for 48 hours and the read out was cell viability (CellTiter-Glo from Promega). These initial experiments were used to select appropriate concentrations of each single agent for subsequent two-drug matrix combinations such that the concentrations in the matrices would span both activity and non-activity.
Cells, in the log phase of growth, were seeded in 5 uL of RPMI plus 5% FBS, […] L-glutamine, 100 U/ml penicillin and 100 ug/ml streptomycin into 1536-well solid-bottom white tissue culture treated Greiner Bio One Plates (789173-F) using a MultiDrop Combi (Thermofisher Scientific) dispenser and a small sterile cassette. One column was media alone to be used as a :"no cells" control. The plates were then covered with sterilized stainless steel gasketed lids from Kalypsys. After allowing cells to attach for 4 hours, 23 nL of test compound or control (negative control DMSO and positive control 9.2 uM Bortezomib-final) were added from a 1536-well polypropylene compound source plate to each well using a 1536 head pin tool from Kalypsys. Cells were then incubated for 48 hours at 37C, 95% relative humidity and 5% CO2. After 48 hours, plates were removed from the incubator and 3 uL of CellTiter-Glo (Promega) was added using an Aurora Flying Reagent Dispenser Bioraptor. Plates were incubated at room temperature for 10 minutes prior to reading the luminescence on the Viewlux (PerkinElmer). The relative luciferase units are used to calculate the percent activity using the activity of DMSO in the cells and no cells columns for normalization of no inhibition and full inhibition respectively.
Potency is read from the fitted curve at half-maximal effect.

SMILES | viability (percent of control) | Potency
O=C(C1CC1)N1CC[C@@H](Cn2c(-c3ccc(-c4ccc5occc5c4)cc3)nc3cnccc32)C1 | 104% (inactive) | 
Cc1c(CCOc2ccc(C(=O)O)cc2)c2cc(Cl)ccc2n1C(c1ccccc1)c1ccccc1 |  | 10.5 µM (active)
O=c1[nH]c(-c2ccc(C(F)(F)F)cc2)nc2c1CSCC2 |  | 23.5 µM (active)
NC(=O)c1cnccn1 | 126% (inactive) | 
c1ccc([C@H]2CN3CCSC3=N2)cc1 | 111% (inactive) | 
Cn1c(=O)c(F)c(Nc2ccc(I)cc2F)c2c(=O)n(C[C@@H](O)CO)cnc21 | 107% (inactive) | 
Nc1ccc(S(=O)(=O)Nc2ccnn2-c2ccccc2)cc1 | 125% (inactive) | 
Cc1ccc(N(CC2=NCCN2)c2cccc(O)c2)cc1 |  | 16.6 µM (active)
Cc1[nH]c(=O)c(C#N)cc1-c1ccc2nccn2c1 | 133% (inactive) | 
Oc1ccc(C2CNCCc3c2cc(O)c(O)c3Cl)cc1 (stereo not given) | 107% (inactive) | 
Clc1cccc(Cl)c1NC1=NCCN1 | 131% (inactive) | 
NC[C@H](O)c1ccc(O)c(O)c1 | 113% (inactive) | 
CC(C=CC1=C(C)CCCC1(C)C)=CC=CC(C)=CC(=O)O |  | 20.9 µM (active) and 3.72 µM (active)
O=C1[C@H](Cc2ccc(O)cc2)N2C(=O)CCN(C(=O)NCc3ccccc3)[C@H]2CN1Cc1cccc2ccccc12 |  | 1.87 µM (active)
COc1cccc2cc(-c3nc(C4CCC(C(=O)O)CC4)n4ncnc(N)c34)[nH]c12 (stereo not given) |  | 0.526 µM (active)
CCCC(CCC)C(=O)O | 137% (inactive) | 
Cc1cnc(NC(=O)C2=C(O)c3ccccc3S(=O)(=O)N2C)s1 | 124% (inactive) | 
COc1ccc(CCN2CCN(CCCc3ccccc3)CC2)cc1OC | 104% (inactive) | 
CCc1ccc(CCOc2ccc(CC3SC(=O)NC3=O)cc2)nc1 (stereo not given) | 135% (inactive) | 
O=C(O)CCc1ccc(NCc2cccc(Oc3ccccc3)c2)cc1 | 126% (inactive) | 

SMILES | viability (percent of control) | Potency
O=C1CCC(N2C(=O)c3ccccc3C2=O)C(=O)N1 (stereo not given) |  | 0.0037 µM (active)
CCOC(=O)C1=C[C@]2(CC)CCCN3CCc4c(n1c1ccccc41)[C@@H]32 |  | 18.7 µM (active)
O=C(O)COCCN1CCN(C(c2ccccc2)c2ccc(Cl)cc2)CC1 (stereo not given) | 128% (inactive) | 
S=C(NCc1ccc2c(c1)OCO2)N1CCN(c2ncnc3c2oc2ccccc23)CC1 |  | 12.1 µM (active)
O=C1CCc2cc(OCCCCc3nnnn3C3CCCCC3)ccc2N1 | 122% (inactive) | 
CCC(C)n1ncn(-c2ccc(N3CCN(c4ccc(OC[C@H]5CO[C@](Cn6cncn6)(c6ccc(Cl)cc6Cl)O5)cc4)CC3)cc2)c1=O (stereo not given in full) | 118% (inactive) | 
Cc1ccccc1C(OCCN(C)C)c1ccccc1 (stereo not given) | 111% (inactive) | 
CC(C)NCC(O)COc1ccc(COCCOC(C)C)cc1 (stereo not given) | 136% (inactive) | 
CCn1cc(C(=O)O)c(=O)c2cc(F)c(N3CCNC(C)C3)c(F)c21 (stereo not given) | 128% (inactive) | 
Oc1cccc(-c2nc(N3CCOCC3)c3oc4ncccc4c3n2)c1 |  | 0.0762 µM (active)
COc1ccc(COc2cc3oc(=O)c4cc(C(C)O)ccc4c3cc2OC)cc1 (stereo not given) |  | 20.9 µM (active)
CC(C)(C)NCC(O)c1ccc(O)c(CO)c1 (stereo not given) | 114% (inactive) | 
Clc1ccc(Nc2nnc(Cc3ccncc3)c3ccccc23)cc1 |  | 26.4 µM (active)
CC(C)C[C@H](NC(=O)[C@@H](O)[C@H](N)Cc1ccccc1)C(=O)O |  | 23.5 µM (active)
CC(C[N+](C)(C)C)OC(N)=O (stereo not given) | 128% (inactive) | 
Cc1cc(Nc2nc(N[C@@H](C)c3ncc(F)cn3)ncc2Cl)n[nH]1 |  | 16.6 µM (active)
NC(=O)c1ccc(I)c([N+](=O)[O-])c1 | 98.3% (inactive) | 
CC(C)(Sc1ccc(CCN(CCCCC2CCCCC2)C(=O)NC2CCCCC2)cc1)C(=O)O |  | 18.7 µM (active)
OCCn1cc(-c2cnc3nnn(Cc4ccc5ncccc5c4)c3n2)cn1 | 122% (inactive) | 
O=c1[nH]cnc2[nH]ncc12 | 128% (inactive) | 
